Our source for the growth inhibition values is PubChem BioAssay (NCI).

This is part of a sample that, as a whole, favours compounds with a hit. Of some 79,000 tested, about 15% had one in any assay. A number with no mark means an inactive call. The source made the active and inactive calls. Cut-off read from the data, not from the text of the source: active = growth inhibition above about 70%; inactive = the rest.

The first experiment in a line: NCI Yeast Anticancer Drug Screen. Data for the rad50 strain (AID 155).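 Note: 0% = growth of vehicle-only cultures of the same strain.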 The conditions noted are these: S. cerevisiae rad50 strain growth inhibition; at 50.0 µM (retest, dose inferred, filed as 5.0); active compounds read high. The method, boiled down:
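Relative growth inhibition (compound vs vehicle) was measured in yeast with a defined repair-gene alteration.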
As for `C=CC(C)(O)CCC1C(=C)C(O)CC2C(C)(C)CCCC12C` (stereo unspecified), the growth inhibition is 43%.
`S=C(Nc1ccc(Cl)c(Cl)c1)SCc1ccc2c(c1)OCO2`: the growth inhibition is 97% (active).
On to `COc1cc(C2C3=C(COC3=O)Oc3cc4c(cc32)OCO4)ccc1O` (stereo unspecified), for which the growth inhibition was 95% (active).
On the same count and under the same terms, the same measure for `S=C(Nc1ccc(Cl)cc1)SC1CCCCC1`: 65%.
Same read-out and setting: with `Nc1nc(-c2cccnc2)cc(-c2cc(-c3cccnc3)nc(N)n2)n1` the figure was 5%; with `COC1=CC(=O)C2C(C1=O)C(c1ccc(Cl)cc1)[C@@H]2C` (stereo partly specified), 98% (active).
For the compound `c1ccc(-c2nc3cccnc3s2)cc1`, the growth inhibition was 56%.
On the same count and under the same terms, with `O=[N+]([O-])c1cc(CCl)ccc1CCl` the figure was 98% (active); with `COc1ccc(/C=C2\SC(=S)N(/C=C/c3nc4ccccc4[nH]c3=O)C2=O)cc1OC`, 46%; with `CCCN(CCC)CC(O)c1cc(-c2ccc(Cl)cc2)nc2c(C)c(Cl)ccc12` (stereo unspecified), 95% (active).
As to `O=C(Nc1ccccc1)OCCc1ccc(Cl)c(Cl)c1`, the growth inhibition was 74% (active).
Take `CC(O)C(O)C(O)C(/C=N\Nc1ccccc1)=N/Nc1ccccc1` (stereo unspecified): the growth inhibition is 51%.
For `C#CCCCc1ccccc1`, the growth inhibition was 37%.
Still for that read-out and setting: with `CC(=O)Cc1ccc[cH-]1.[Fe+2].c1cc[cH-]c1` the figure was 8%; with `Cc1cc(I)ccc1N`, 79% (active); with `FC(F)(F)c1cc(NC(=S)N2c3ccccc3-n3cccc3C2c2cccnc2)cc(C(F)(F)F)c1` (stereo unspecified), 57%.
On to `CC(C)(CN1CCCCC1)C(=O)CC(SCCS(=O)(=O)O)c1ccc(Br)cc1` (stereo unspecified), for which the growth inhibition is 32%.
The same measure, in the same setting: the same measure for `C[Si](C)(C)CNC(=O)OCc1ccccc1`: -8%.
As to `CC(C(=O)N1C(=O)N(C(=O)[C@H](C)C(O)c2ccccc2)[C@H](c2ccccc2)[C@H]1c1ccccc1)[C@@H](O)c1ccccc1` (stereo partly specified), the growth inhibition is 39%.
For the compound `Oc1cccc2c(Cl)ccnc12`, the growth inhibition was 99% (active).
The same measure, in the same setting: with `O=C1C=CC(=C(c2ccccc2)c2ccccc2)c2ccccc21` the figure was 91% (active); with `S=C(S)NN1CCOCC1`, 66%.

Still in this experiment, the particulars now being: S. cerevisiae rad50 strain growth inhibition; at 50.0 µM; active compounds read high.
With `C/C(=N\NC(=S)SCc1ccccc1)c1ccccn1`, the growth inhibition is 88% (active).
With `CC[C@@]1(O)C(=O)OCc2c1cc1n(c2=O)Cc2cc3c(N)cccc3nc2-1`, the growth inhibition is 88% (active).
Same read-out and setting: with `CN(C)c1ccc(Sc2ccc3nc(N)nc(N)c3c2)cc1` the figure was 60%; with `CC(=O)OCCOCNC(=S)N/N=C(\C)c1cnccn1`, 73.4% (active); with `COc1ccc(C2c3cc4c(cc3OC(C)(O)C2C)OCO4)c(OC)c1` (stereo unspecified), 95.5% (active).
For `COc1cc(C2SCC(=O)N2c2ccc(-c3ccc(-n4c(-c5ccccc5)nc5ccccc5c4=O)cc3)cc2)cc(OC)c1OC` (stereo unspecified), the growth inhibition is 25.9%.
The same measure, in the same setting: the same measure for `COc1ccc(Br)c(C(=O)Sc2nnnn2-c2cccc(Cl)c2)c1`: 87.6% (active); for `O=C(NNc1ccnc2cc(Cl)ccc12)/C(=C\c1ccccc1Cl)NC(=O)c1ccccc1`: 86.1% (active); for `CSC(=S)Nc1cccc(C)n1`: 41.8%.
Same read-out and setting: the same measure for `O=C(/C=C\c1ccc(Cl)cc1Cl)c1cccs1`: -9.15%; for `COc1ccc(-c2cn(-c3ccc(I)cc3)c3ncnc(N)c23)cc1`: 14.8%.
Same read-out and setting: with `CN(C)c1ccc(C(C#N)=C(C#N)C#N)cc1` the figure was 88.2% (active).
In the case of `COc1cc(/C=C2\CCc3ccccc3C2=O)cc(OC)c1OC`, the growth inhibition was 44.1%.
Same read-out and setting: the same measure for `CC(C)/C(Cl)=N\OC(=O)Nc1cccc(Cl)c1`: 69.5%.
Same read-out and setting: with `CC1(C)[C@@H]2CC[C@]1(C)[C@H](OC(=O)CSC#N)C2` the figure was 99% (active).
On to `NNC(=O)CCc1ccc2ccc3ccccc3c2c1`, for which the growth inhibition was 28.1%.
The same measure, in the same setting: the same measure for `COc1ccc(/C(C)=N/OC(=O)c2c(-c3ccccc3Cl)noc2C)cc1CN1CCOCC1`: 64.7%; for `C=CC(C)(O)CCC1C(=C)C(O)CC2C(C)(C)CCCC12C` (stereo unspecified): 63.6%.
On the same count and under the same terms, the same measure for `S=C(Nc1ccc(Cl)c(Cl)c1)SCc1ccc2c(c1)OCO2`: 87.3% (active); for `COc1cc(C2C3=C(COC3=O)Oc3cc4c(cc32)OCO4)ccc1O` (stereo unspecified): 55.9%; for `S=C(Nc1ccc(Cl)cc1)SC1CCCCC1`: 83.2% (active).
The same measure, in the same setting: the same measure for `Nc1nc(-c2cccnc2)cc(-c2cc(-c3cccnc3)nc(N)n2)n1`: 3.7%; for `COC1=CC(=O)C2C(C1=O)C(c1ccc(Cl)cc1)[C@@H]2C` (stereo partly specified): 90.5% (active).
As for `c1ccc(-c2nc3cccnc3s2)cc1`, the growth inhibition was 73.5% (active).
Regarding `O=[N+]([O-])c1cc(CCl)ccc1CCl`, the growth inhibition was 99.1% (active).
The same measure, in the same setting: with `COc1ccc(/C=C2\SC(=S)N(/C=C/c3nc4ccccc4[nH]c3=O)C2=O)cc1OC` the figure was 57.2%; with `CCCN(CCC)CC(O)c1cc(-c2ccc(Cl)cc2)nc2c(C)c(Cl)ccc12` (stereo unspecified), 98.4% (active).
For `O=C(Nc1ccccc1)OCCc1ccc(Cl)c(Cl)c1`, the growth inhibition was 86.7% (active).
The same measure, in the same setting: with `CC(O)C(O)C(O)C(/C=N\Nc1ccccc1)=N/Nc1ccccc1` (stereo unspecified) the figure was 97.8% (active).
The same measure, in the same setting: the same measure for `C#CCCCc1ccccc1`: 24.1%; for `CC(=O)Cc1ccc[cH-]1.[Fe+2].c1cc[cH-]c1`: 96.2% (active).
The same measure, in the same setting: with `Cc1cc(I)ccc1N` the figure was 85.6% (active); with `FC(F)(F)c1cc(NC(=S)N2c3ccccc3-n3cccc3C2c2cccnc2)cc(C(F)(F)F)c1` (stereo unspecified), 74.7% (active).
Take `CC(C)(CN1CCCCC1)C(=O)CC(SCCS(=O)(=O)O)c1ccc(Br)cc1` (stereo unspecified): the growth inhibition is 73.8% (active).
Still for that read-out and setting: with `C[Si](C)(C)CNC(=O)OCc1ccccc1` the figure was 37.1%; with `CC(C(=O)N1C(=O)N(C(=O)[C@H](C)C(O)c2ccccc2)[C@H](c2ccccc2)[C@H]1c1ccccc1)[C@@H](O)c1ccccc1` (stereo partly specified), 80.1% (active).
Still for that read-out and setting: the same measure for `Oc1cccc2c(Cl)ccnc12`: 91.5% (active); for `O=C1C=CC(=C(c2ccccc2)c2ccccc2)c2ccccc21`: -6.5%.
With `S=C(S)NN1CCOCC1`, the growth inhibition was 85.2% (active).
